Screens from PubChem BioAssay.
Shown are actives, neighbours in structure and some others; about 19% of the full set was active somewhere.
Pf growth 96h: Primary qHTS for delayed death inhibitors of the malarial parasite plastid, 96 hour incubation | P. falciparum luciferase reporter growth, 96 h | Potency, µM (top dose mostly 28.7 µM), for inactives: at the highest dose activity change, negative = inhibition, usual class: inhibitors | hit rate 6.9% among 320,000 | AID 504834, 2011; also: potency is read from the fitted curve at half-maximal effect; % is scaled to controls: 0 for no effect and ±100 for the full control effect
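Compounds incubated with erythrocytes infected by luciferase-expressing P. falciparum (2% hematocrit, 0.05% parasitemia final) for 96 hours, 37 C in 5% CO2. Growth inhibition scored as decreased luciferase luminescence.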
Pf growth 48h: Primary qHTS for delayed death inhibitors of the malarial parasite plastid, 48 hour incubation; P. falciparum luciferase growth in erythrocytes, 48 h; Potency, µM (top dose mostly 28.7 µM), inactives show at the highest dose activity change, negative = inhibition, hits mostly inhibitors; hit rate 5.9% among 310,000; AID 504832, 2011; also: potency is read from the fitted curve at half-maximal effect; % is scaled to controls: 0 for no effect and ±100 for the full control effect
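Here the parasites carry a stable luciferase gene and grow inside erythrocytes in Albumax-based RPMI medium with compound for one erythrocytic cycle. Activity is scored as loss of luminescent signal.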
LASV entry inh: qHTS for Inhibitors of binding or entry into cells for Lassa Virus; Potency, µM (doses to about 37.9 µM), for inactives: at the top dose activity change, negative = inhibition, usual class: inhibitors; Lassa virus pseudotype entry inhibition, cell reporter; hit rate 1.2% among 300,000; calls by dose curve; tested in HEK293 cells; also: potency is read from the fitted curve at half-maximal effect; % is scaled to controls: 0 for no effect and ±100 for the full control effect; nearly all actives have a fitted effect of over 50% in size
CHX counter: Cycloheximide Counterscreen for Small Molecule Inhibitors of Shiga Toxin; cell reporter, cycloheximide protein synthesis inhibition counterscreen; max response, %; hit rate 12% among 300,000; AID 2314, 2010; in the data active = max response mostly above about 13%, no sharp cut-off; inactive = mostly below about 14%; also: read at 38.3 µM for the half of the compounds with a filed dose; 0% is about no effect
Shiga toxin inh: A qHTS for Small Molecule Inhibitors of Shiga Toxin | Vero cells, Shiga toxin protein synthesis inhibition reporter | hit rate 9.2% among 290,000 | inhibition, % at 38.7 µM; in the data active = inhibition mostly above about 28%, no sharp cut-off; inactive = mostly below about 43%; also: 0% is about no effect
Marburg entry inh: qHTS for inhibitors of binding or entry into cells for Marburg Virus. hit rate 1.8% among 300,000. Potency, µM (series often up to 37.8 µM), for inactives: at the top dose activity change, negative = inhibition, usual class: inhibitors. Marburg virus pseudotyped entry inhibition, cell reporter; calls by dose curve; tested in HEK293 cells; also: potency is read from the fitted curve at half-maximal effect; % is scaled to controls: 0 for no effect and ±100 for the full control effect
Active calls of the source: *; i = inactive; u = inconclusive; x = no result shown; [ ] = remark or other dose. Unless noted, calls follow the shape of the dose curve; as a rule, active = well fitted inhibition curve with a large enough effect; inconclusive = small, poorly fitted or top-dose-only effect, or another doubt; inactive = no such curve, though single readings can be large or run the other way.

SMILES	Pf growth 96h	Pf growth 48h	LASV entry inh	CHX counter	Shiga toxin inh	Marburg entry inh
CCOC(=S)SCC(=O)Nc1nc(C)c(C)s1	90.9%	18.8%	x	24.2*	48.8*	x
CN(Cc1cccs1)C(=O)COC(=O)CNC(N)=O	-12.4%	-8.1%	x	-5.2	9.6	x
CC(=O)Nc1ccc(S(=O)(=O)Nc2ccc(C(=O)NCC(=O)O)cc2)cc1	36.6%	-12.6%	x	8.2	22.4	x
Cc1cc(C)nc(NN=C2CCCC2)n1	u	11.7µM*	10.9%	5.3	12.0	8.8%
Cc1nc(-c2ccccc2)sc1-c1ccnn1C	414.3%	i	x	34.8*	81.3*	x
COC(=O)c1c(NC(=O)CS(=O)(=O)c2ccc(C)cc2)sc2c1CCCCC2	x	x	-12.8%[46.1 µM]	-1.9	16.1	x
COc1ccc(C2c3c(ccc4ccccc34)Oc3ncn4nc(CO/N=C/c5ccccc5)nc4c32)cc1 (stereo not given)	x	4.2%	u	-1.7	5.1	-1.3%
Cc1ccc(NCc2nc3ccccc3n2C)cc1	u	155.0%	u	48.6*	95.0*	u
CCN1CCCC1CNC(=O)c1cn(C)c2ccc(S(=O)(=O)N3CCCCCC3)cc2c1=O (stereo not given)	-11.8%	-12.4%	-7.8%	-4.0	-5.3	-20.7%
COc1cc(/C=N/Nc2cc(C)nc(N)n2)ccc1O	u	-30.5%[0.00184 µM]	u	13.3	35.6*	0.1%
CS(=O)(=O)N1CCN(c2ccnc3cc(Cl)ccc23)CC1	u	2.9%[5.75 µM]	-12.6%[46.1 µM]	-4.6	-6.7	4.6%
CCN1CCCC1CNCc1cc(OC)c(OC)c(OC)c1 (stereo not given)	-8.3%	x	-4.9%	-1.4	-4.0	14.7%
CCOC(=O)N1CCC(N2C(=O)c3ccccc3C2Nc2cc(C(=O)OC)cc(C(=O)OC)c2)CC1 (stereo not given)	8.28µM*	x	x	-4.9	-11.3	2.6%
CCOc1ccc(CCNC(=O)c2cccc(S(=O)(=O)N3CCCC3)c2)cc1OCC	u	11.7µM*	-18.9%	x	x	u
Cc1nn(Cc2ccccc2)c(C)c1C(=O)NCCN1C(=O)S/C(=C\c2ccccc2)C1=O	-25.0%	-16.5%	u	-1.8	-7.0	u
Cc1cc(C)cc(NC(=O)C(=O)NCc2ccccn2)c1	27.5%	10.2%	1.5%	-1.7	-5.5	-3.3%
O=C(CC(c1ccccc1)c1ccccc1)NCCO	0.0%	11.4%	24.2%	-9.3	-20.1	1.2%
CCOC(=O)C1=C(C)N=c2s/c(=C/c3cccc([N+](=O)[O-])c3O)c(=O)n2C1c1ccc(OC)cc1OC (stereo not given)	4.65µM*	u	22.4%[46.1 µM]	-3.6	x	u
Cc1ccc(CNC(=O)C2CCN(S(=O)(=O)c3cnc[nH]3)CC2)cc1	x	6.9%	23.5%	-5.1	-8.0	11.7%
COc1cc(C(=O)Nc2ccc(C)cn2)ccc1OCC(=O)N1CCOCC1	55.3%	51.0%	x	x	x	x
CC(CC12CC3CC(CC(C3)C1)C2)NCc1ccccc1O (stereo not given)	9.28µM*	u	x	-6.3	x	x
CCCCSCCCNC(=O)c1cn(C)c2ccc(S(=O)(=O)N3CCCC3)cc2c1=O	10.4µM*	u	u	12.8	4.6	18.1%[46.1 µM]
C=CCc1cccc(OC)c1OCCOCCn1ccnc1	u	-14.7%	-6.5%	-2.6	2.5	1.4%
COc1ccc2c(c1)c1c(c(=O)n(-c3ccc(OC)c(OC)c3)c(=O)n1Cc1ccc(C)cc1)n2C	x	x	-6.6%[46.1 µM]	x	x	x
CCOc1ccc(C(F)(F)F)cc1NC(C)=O	u	-2.7%	-5.4%	-4.9	-8.6	u
SMILES	Pf growth 96h	Pf growth 48h	LASV entry inh	CHX counter	Shiga toxin inh	Marburg entry inh
COc1ccc(C(=O)Nc2nnc(-c3ccco3)s2)cc1	315.4%	x	u	36.7*	71.8*	u
Cc1nn(C)cc1C(C)NC(=O)c1cc(COc2ccc(F)c(F)c2)on1 (stereo not given)	u	u	x	33.1*	18.4	x
COC(=O)c1ccc(C2Nc3ccc(/C(C)=N/NC(=O)C(OC)c4ccccc4)cc3C3C=CCC32)cc1 (stereo not given)	4.15µM*	u	-3.6%	-3.8	0.7	2.2%
N#C/C(=C\c1ccc(Cl)cc1)c1nc(-c2cc3ccccc3oc2=O)cs1	x	x	0.0%[46.1 µM]	x	x	x
O=C1S/C(=C\C=C\c2ccco2)C(=O)N1c1ccc(O)cc1	31.0%	112.2%	u	43.3*	70.8*	20.6µM*
COc1ccc(C2C=C(Nc3ccccc3)C(=O)N2c2ccccc2)cc1OC (stereo not given)	u	-4.4%	12.8%	37.7*	65.7*	2.0%
COc1ccc(C#Cc2ccc3c(c2)c(=O)c2ccccc2n3C)cc1	u	0.0%	x	1.2	3.6	x
COc1ccc(CN2CCN(CC(O)Cn3c4ccccc4c4ccccc43)CC2)cc1 (stereo not given)	u	3.29µM*	-1.9%	-1.8	-1.8	-0.5%
COc1ccc(CN2CCc3nc(SCC(=O)Nc4cc(C)cc(C)c4)[nH]c(=O)c3C2)cc1	x	x	11.0%[46.1 µM]	x	x	16.9%[46.1 µM]
Cc1ccc(-c2nc3ccccc3s2)cc1NC(=O)c1ccc2c(c1)OCO2	43.9%	u	12.1%	6.2	24.4	19.2%
CN(CC(=O)Nc1cccc(F)c1)C(=O)/C=C/c1cn(Cc2ccccc2)nc1-c1cccnc1	10.4µM*	u	u	x	x	u
CCc1cccc(CC)c1NC(=O)CSc1nc2ccc(N3C(=O)C4C5C=CC(C5)C4C3=O)cc2s1 (stereo not given)	x	0.0%	u	-3.8	-4.3	u
c1ccc(Oc2ccc(Nc3ncc(-c4ccccc4)o3)cc2)cc1	x	x	0.25µM*	x	x	x
O=C1C(Cl)=C(Nc2cccc(O)c2)C(=O)N1Cc1ccccc1	4.65µM*	-23.6%	-2.6%	0.9	-4.8	-18.7%[46.1 µM]
CCC(C)[C@H](NC(=O)N1CCCC1)C(=O)O (stereo not given in full)	6.57µM*	x	-0.6%	1.5	-9.0	-2.0%
COCCCN(C(=O)Nc1ccc(C)c(C)c1)C(C)c1ccccn1 (stereo not given)	13.1µM*	x	x	-1.5	3.4	x
CN(C)/C=C/C(=O)c1cnc(-c2ccc(Cl)cc2)s1	228.2%	211.9%	7.0%	51.1*	96.5*	-9.2%[46.1 µM]
COc1ccccc1CNC(=O)CCC(=O)n1ncc2cc(C)ccc21	2.62µM*	7.6%	x	6.0	1.6	x
COc1ccc(N=C2NC(=O)S/C2=C\c2ccc(N(C)C)cc2)cc1	106.3%	73.3%	-2.9%	33.7*	59.9*	-22.8%
CCCCn1c(=O)cc(C)n(-c2ccccc2)c1=O	x	x	-1.0%	x	x	u
